# Values joined by “and” are separate entries in the source; they are usually repeats but may differ in a detail not shown here. Identical values can stand only once. About 79,000 compounds went through this panel and 15% of them were active in at least one assay; those are over-represented in the sample as a whole. Values without a mark were called inactive. Active and inactive are the calls of the source. No stated cut-off is given here; in the data, active means growth inhibition above about 70%; inactive means the rest.
# How the values were obtained:
# [1] = NCI Yeast Anticancer Drug Screen. Data for the rad50 strain (AID 155);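 further: 0% = growth of vehicle-only cultures of the same strain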; conditions: S. cerevisiae rad50 strain growth inhibition, stronger effect = higher value
# Summary of the method: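 Compounds were tested on a yeast strain with an engineered DNA damage repair alteration; the reported value is growth inhibition normalised to vehicle treatment.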
# [2] = NCI Yeast Anticancer Drug Screen. Data for the mec2-1 strain (AID 157); conditions: S. cerevisiae mec2-1 strain, stronger effect = higher value
# Summary of the method: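 Each compound was tested on mec2-1 yeast, a strain altered in DNA damage repair or cell cycle control. Growth inhibition is reported relative to vehicle.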
# [3] = NCI Yeast Anticancer Drug Screen. Data for the sgs1 mgt1 strain (AID 161);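 further: 0% = growth of cultures given vehicle only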; conditions: S. cerevisiae sgs1 mgt1 strain, stronger effect = higher value
# Summary of the method: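 Inhibition of yeast growth, normalised to vehicle-treated controls, is reported for a strain bearing genetic alterations in DNA damage repair.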
# [4] = NCI Yeast Anticancer Drug Screen. Data for the cln2 rad14 strain (AID 165);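 further: 0% = growth equal to vehicle treated cultures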; conditions: S. cerevisiae cln2 rad14 strain, stronger effect = higher value
# Summary of the method: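 Test compounds were added to cln2 rad14 yeast cultures; inhibition of growth was then determined by comparison with vehicle treatment.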
# [5] = NCI Yeast Anticancer Drug Screen. Data for the bub3 strain (AID 167); conditions: S. cerevisiae bub3 mutant strain, stronger effect = higher value
# Summary of the method: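 Growth of a checkpoint-deficient yeast mutant is measured after compound exposure. Values represent inhibition relative to vehicle.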
# [6] = NCI Yeast Anticancer Drug Screen. Data for the mlh1 rad18 strain (AID 175); conditions: S. cerevisiae mlh1 rad18 strain growth inhibition, stronger effect = higher value
# Summary of the method: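 Inhibition values reflect reduced growth of mutant yeast versus vehicle-treated controls following compound exposure; the mutations affect DNA damage repair.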
# [7] = at 5.0 µM (retest, dose inferred, filed as 0.5)
# [8] = at 50.0 µM (retest, dose inferred, filed as 5.0)
Compound,"growth inhibition [1, 7]","growth inhibition [1, 8]",growth inhibition ([1]; at 50.0 µM),"growth inhibition [2, 7]","growth inhibition [2, 8]",growth inhibition ([2]; at 50.0 µM),"growth inhibition [3, 7]","growth inhibition [3, 8]",growth inhibition ([3]; at 50.0 µM),"growth inhibition [4, 7]","growth inhibition [4, 8]",growth inhibition ([4]; at 50.0 µM),"growth inhibition [5, 7]","growth inhibition [5, 8]",growth inhibition ([5]; at 50.0 µM),"growth inhibition [6, 7]","growth inhibition [6, 8]",growth inhibition ([6]; at 50.0 µM)
C[C@]12CC[C@H]3[C@@H](C[C@@H](F)C4=CC(=O)CC[C@@]43C)[C@@H]1CC[C@@H]2O,7%,46%,56.2%,3%,58%,7.4%,4%,93% (active),56%,-2%,30%,6.75%,0%,80% (active),34%,15%,86% (active),30.1%
C[As](C)SCCC(CCCCC(=O)O)S[As](C)C (configuration not stated),27%,38%,66.2%,27%,32%,47%,2%,-69%,78.3% (active),5%,-52%,37.4%,2%,-42%,76.5% (active),39%,65%,25.4%
C[n+]1c(/C=C/c2ccc(O)c3ncccc23)[se]c2ccccc21,22%,93% (active),93.4% (active),2%,90% (active),93.5% (active),24%,91% (active),92.3% (active),11%,88% (active),92% (active),2%,91% (active),93% (active),43%,90% (active),93.4% (active)
CCCCN(CC)CC(C(C)=O)c1c(O)c2ccccc2oc1=O (configuration not stated),8%,22%,66.8%,4%,28%,48.2%,0%,65%,60.5%,15%,59%,45.2%,21%,73% (active),59%,-13%,34%,42.9%
CC(=O)OC1C(O)C(C)OC(OC2C(OC(=O)C3CCC4C(C3)OC3(CC(OC(=O)/C=C/c5ccccc5)C(C)CO3)C43CO3)OC(C)C(O)C2OC(C)=O)C1O (configuration not stated),-20%,96% (active),91% (active),10%,98% (active),92.7% (active),-5%,95% (active),93% (active),24%,96% (active),90.1% (active),6%,98% (active),92.2% (active),-1%,97% (active),91.6% (active)
CC[CH2][Sn]([Br])([Br])[CH2]CC,29%,91% (active),83.2% (active),21%,95% (active),87.2% (active),35%,95% (active),87.1% (active),26%,87% (active),85.2% (active),31%,96% (active),83.2% (active),33%,93% (active),87.1% (active)
CC(=O)OCC1OC(OC(C)C)[CH]([Hg][S]Cc2ccccc2)C(OC(C)=O)C1OC(C)=O (configuration not stated),99% (active),98% (active),54.8%,99% (active),99% (active),57.9%,94% (active),98% (active),44.6%,37%,98% (active),96.8% (active),99% (active),98% (active),98.2% (active),99% (active),97% (active),46.1%
COc1cc(C(=O)CCN(CCCl)CCCl)cc(OC)c1OC,-1%,68%,95.5% (active),0%,67%,97.3% (active),13%,82% (active),97.2% (active),0%,55%,99.5% (active),-3%,82% (active),93.2% (active),13%,83% (active),97.1% (active)
N#CC(C#N)=Cc1cc(Cl)ccc1O,11%,79% (active),56% and 4.55%,-14%,44%,45.5% and 17.9%,2%,58%,46% and 65.7%,4%,30%,40.7% and -4.9%,31%,64%,20.7% and 2.2%,8%,71% (active),65.8% and 39.8%

# From PubChem BioAssay (NCI)
